Assay outcomes deposited in PubChem by National Center for Advancing Translational Sciences (NCATS).
Pf growth 48h: P. falciparum growth inhibition at 48 hours (one generation); P. falciparum luciferase growth in erythrocytes, 48 h; Potency, µM (top dose mostly 28.7 µM), without a hit: at the top dose activity change, negative = inhibition, most hits filed as inhibitors; 310,000 tested, 5.9% active; AID 504832; note: potency is the fitted concentration of half-maximal effect; % is set by controls: 0 for no effect and ±100 for the full control effect
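Growth was read as firefly luciferase luminescence after a 48 h, 37 C, 5% CO2 exposure of compounds to reporter-bearing P. falciparum cultures (0.1% parasitemia, 2% hematocrit final) in Albumax-supplemented RPMI 1640.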
HCV inh: blocks hepatitis C virus | Huh7.5.1 HCVcc-Cre infection, luciferase reporter, 44 h | 340,000 tested, 3.4% active | Potency, µM (top dose mostly 41.8 µM), without a hit: top-dose activity change, negative = inhibition, most hits filed as inhibitors; note: potency is the fitted concentration of half-maximal effect; % is set by controls: 0 for no effect and ±100 for the full control effect
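Antiviral activity was scored by luciferase reporter output from cells infected with HCVcc-Cre (~0.5 moi) in presence of compound, 44 h infection period, cells seeded 1,000/well 4 h prior.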
HCMV antiviral: inhibitors of human cytomegalovirus; AID 1259415; 410,000 tested, 4.5% active; HFF cells, HCMV-luciferase reporter, 72 h; stronger effect = lower value; activity change, negative = inhibition, % at 57.5 µM; in the data active = activity change below about -60%; inconclusive = no clear call, values can overlap the other calls; inactive = above about -39%; note: % is set by controls: 0 for no effect and ±100 for the full control effect
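Inhibition of viral replication was scored as loss of reporter luminescence in HFFs infected with HCMV-luciferase (MOI 1 PFU/cell) for 72 h; compounds tested at 2 doses, normalized to buffer and Salinomycin controls.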
Cycloheximide cs: counter-screen hit for Shiga toxin inhibitors, cycloheximide; cell reporter, cycloheximide protein synthesis inhibition counterscreen; max response, %; 300,000 tested, 12% active; in the data active = max response mostly above about 13%, no sharp cut-off; inactive = mostly below about 14%; note: read at 38.3 µM for the half of the compounds with a filed dose; 0% is about no effect
Pf growth 96h: inhibits malaria parasite growth, 96 h. P. falciparum luciferase reporter growth, 96 h. Potency, µM (top dose mostly 28.7 µM), for inactives: top-dose activity change, negative = inhibition, most hits filed as inhibitors. 320,000 tested, 6.9% active; note: potency is the fitted concentration of half-maximal effect; % is set by controls: 0 for no effect and ±100 for the full control effect
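96 h incubation, 37 C, 5% CO2, of luciferase-reporter P. falciparum-infected RBCs (2% hematocrit, 0.05% parasitemia final) with test compounds; endpoint luminescence.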
Shiga toxin inh: Shiga toxin inhibition; AID 2315; 290,000 tested, 9.2% active; inhibition, % at 38.7 µM; Vero cells, Shiga toxin protein synthesis inhibition reporter; in the data active = inhibition mostly above about 28%, no sharp cut-off; inactive = mostly below about 43%; note: 0% is about no effect
* hit, by the source's call; ? = inconclusive; nt = no result given. In the library only some 21% were active in any assay of this set; here they are far more common. Unless noted, calls come from the whole dose curve; as a rule, active = well fitted inhibition curve with a large enough effect; inconclusive = small, poorly fitted or top-dose-only effect, or another doubt; inactive = no such curve, though single readings can be large or run the other way.

SMILES | Pf growth 48h | HCV inh | HCMV antiviral | Cycloheximide cs | Pf growth 96h | Shiga toxin inh
Cc1ccc(N/C=C2\C(=O)C3(C)CCC2C3(C)C)cc1C (stereo not drawn) | -8% | -16% | -17 | 21* | ? | 27
N=c1c(C(=O)NC2CCCC2)cc2c(=O)n3ccccc3nc2n1CC1CCCO1 (stereo not drawn) | 13µM* | -15% | 23 | -5 | ? | -11
Cc1cc(C)c2oc(-c3ccc(Cl)c(NC(=O)c4ccc(C#N)cc4F)c3)nc2c1 | ? | 4% | -21 | 48* | 1% | 39*
COc1cc(C2C(C#N)=C(N)OC3=C2C(=O)CC(C)(C)C3)cc([N+](=O)[O-])c1O (stereo not drawn) | -7% | 11% | -32 | -2 | -25% | 3
CCC(C)NC(=O)COc1ccc(OCc2ccccc2)cc1 (stereo not drawn) | 20% | -12% | -25 | 12* | -4% | -8
Cc1ccc2cc(CCl)c(Cl)nc2c1 | -17% | 10µM* | 5 | -2 | 2% | -7
CC(OC(=O)CCN=C1NS(=O)(=O)c2ccccc21)C(=O)Nc1ccc(S(N)(=O)=O)cc1 (stereo not drawn) | -1% | ? | 10 | nt | 1% | nt
COc1ccccc1NC(=S)NNC(=O)c1nn(C)cc1Cl | ? | 5% | -19 | 14 | 6.6µM* | 45
CN(C)S(=O)(=O)c1ccc(NC(=O)CCNC(=O)c2ccco2)cc1 | 21% | -4% | 5 | -1 | 9% | -6
C=CCOC(=O)C(C#N)c1nc2ccccc2nc1N1CCC(C(=O)OCC)CC1 (stereo not drawn) | 1.2µM* | ? | -10 | 5 | 56% | 35
COC(=O)c1ccccc1NC(=O)Cc1nc(-c2ccccc2)sc1-c1ccc(C)cc1 | ? | 9% | -2 | 33* | ? | 35*
O=C(CSc1nnc(Cn2c(=O)sc3ccccc32)n1-c1ccccc1)Nc1nccs1 | ? | 2% | -15 | 9 | 4.7µM* | 8
CCN(CC)C(=O)c1cc(-c2ccccc2OC)on1 | 76% | 2% | 56 | 37* | -36% | 54*
Cc1ccc(CNC(=O)CCNC(=O)c2ccc(Br)o2)cc1 | nt | -9% | 4 | -3 | 24% | -11
Cc1ccccc1-c1nc(CN2CCC(C(=O)NC(C)C)CC2)c(C)o1 | nt | nt | 19 | nt | nt | nt
CCN1CCN(c2ccc(S(=O)(=O)N3CCCCC3)cc2NC(=O)Cc2ccccc2)CC1 | ? | ? | -14 | nt | ? | nt
Cc1ccc(C(=O)OCC(=O)Nc2cc(C(C)(C)C)nn2-c2ccccc2)c(O)c1 | ? | ? | -11 | nt | 6% | nt
Cc1ccc(N/N=C2/CCCNC2=O)cc1 | 24% | 13% | 29 | 11 | 89% | 40
O=C(N/N=C/c1ccc2c(c1)OCO2)c1cc(-c2ccc(F)cc2)nc2ccccc12 | 20% | -25% | 13 | 50* | ? | 92*
N#C/C(=C\c1cn(CCOc2ccccc2)c2ccccc12)C(=O)NCc1ccco1 | ? | -1% | ? | 16* | 4% | 13
COc1ccc(-c2nn(-c3ccccc3)cc2C(=O)N2CCN(S(=O)(=O)c3ccccc3C#N)CC2)cc1 | ? | 20% | ? | nt | 9.3µM* | nt
CCn1c(CSc2nc3ccccc3s2)n[nH]c1=S | nt | -2% | 56 | 12 | -10% | 21
CCN(CC)c1ccc2cc(-c3nnc(-c4cccc(Cl)c4)o3)c(=O)oc2c1 | nt | nt | 70 | nt | nt | nt
Cc1ccc(C(=O)NNC(=O)/C=C\C(=O)O)cc1 | 0% | 13% | 0 | 42* | 25% | 70*
Cn1c(O)c(/C=N/N2CCOCC2)c(=O)n(C)c1=S | 13µM* | 20% | 20 | 2 | 36% | -1
SMILES | Pf growth 48h | HCV inh | HCMV antiviral | Cycloheximide cs | Pf growth 96h | Shiga toxin inh
Cc1ccccc1S(=O)(=O)Nc1nc2ccccc2nc1N1CCc2ccccc2C1 | 12% | 20% | 86 | 37* | -52% | 93*
CCN1CCN(CCC(=O)Nc2ccc(F)c(F)c2)CC1 | 10% | 28% | -4 | 0 | 21% | -2
Cc1ccc(NC(=O)n2ncc3c(C)cccc32)cc1F | 192% | -2% | 144 | 72* | -14% | 106*
Cn1c(=O)[nH]c(NCCc2ccc(O)cc2)c([N+](=O)[O-])c1=O | nt | 18% | 20 | nt | nt | nt
Cc1ccnc(SCc2cc(=O)c(OC(=O)c3ccc(Cl)c([N+](=O)[O-])c3)co2)n1 | -3% | 27% | ? | 6 | -14% | -1
COc1ccc2oc(=O)c(-c3cn4c(n3)sc3cc(F)ccc34)cc2c1 | nt | nt | -29 | nt | nt | nt
C[C@H](CO)N1C[C@H](C)[C@H](CN(C)S(=O)(=O)c2ccccc2)OCc2cnnn2CCCC1=O | nt | nt | -13 | nt | nt | nt
COc1cccc(C2CNC3(CCCC(C)C3)c3[nH]c4ccccc4c32)c1OC (stereo not drawn) | nt | -29% | -65* | -1 | 9.3µM* | -3
Cc1ccc(NC(=O)COc2ccc(-c3nn(C)c(=O)c4ccccc34)cc2)c(C)c1 | nt | nt | -40 | nt | nt | nt
CCn1c(COc2cccc(C)c2)nnc1SCC(=O)NC1CCCC1 | -26% | 9% | 12 | -4 | -16% | -3
COc1ccc(S(=O)(=O)N/N=C/c2ccc(OCCN3CCOCC3)c(OC)c2)cc1 | 29% | 14% | -3 | 20* | -1% | 34
Cc1ccc(/C=[N+](\[O-])c2ccc(N(C)C)cc2)c2nsnc12 | -108% | ? | 62 | 34* | 132% | 85*
CCOC(=O)c1ccc(NC(=O)c2cccc(S(=O)(=O)N3CCN(C(C)=O)CC3)c2)cc1 | ? | 10µM* | -40 | -3 | 9.3µM* | 3
Cc1ccc(N(CN2C(=O)c3ccccc3C2=O)C(=O)c2ccc([N+](=O)[O-])cc2[N+](=O)[O-])cc1 | 20% | 11% | -1 | -2 | 3.7µM* | -7
CCOC(=O)c1ccc(Nc2ncccc2[N+](=O)[O-])cc1 | 253% | 5% | 48 | 35* | 0.59µM* | 62*
CCOc1ccc(CCNC(=O)CSc2nc3ncc(Cl)cc3[nH]2)cc1OCC | -21% | -15% | 29 | -1 | ? | -8
O=c1c2ccccc2nc(-c2ccc(F)cc2)n1NCc1ccccc1O | -5% | -11% | -6 | -4 | 0% | 10
CCOc1ccc2oc(-c3ccccc3)c(C(=O)O)c2c1 | 4% | 11% | -9 | -2 | nt | -12
C=CCc1ccc(OCCCCNC(C)CC)c(OC)c1 (stereo not drawn) | -13% | 8.9µM* | -21 | -2 | 118% | -10
COc1cccc(/C=N/NC(=O)CNC(=O)c2ccco2)c1O | -24% | -4% | -3 | 15* | 22% | 54
NS(=O)(=O)c1ccc(CCNC(=O)Cc2ccc(Cl)cc2)cc1 | -3% | 7% | 2 | 1 | 0% | nt
N#C/C(=C\c1ccc[nH]1)C(=O)c1ccccc1 | 2% | 16% | -2 | 33* | 8% | 99*
CC(C)Nc1nc(NC(C)C)nc(N(C)C(N)=O)n1 | 20% | -7% | 51 | 23 | 12µM* | -14
Cc1cccc(C(=O)NNC(=O)c2ccc(-c3ccccc3)cc2)c1 | 8% | -12% | 0 | -1 | ? | -9
C/C=C(/C)C(=O)O[C@@H]1c2c(ccc3ccc(=O)oc23)OC(C)(C)[C@@H]1OC(C)=O | nt | -25% | -10 | nt | nt | nt
O=C(CCC(=O)N1CCN(S(=O)(=O)c2ccccc2)CC1)c1ccc(Br)cc1 | nt | ? | 7 | nt | nt | nt
